VP16 counter: VP16 counterscreen qHTS for inhibitors of ROR gamma transcriptional activity; Drosophila S2 Gal4-VP16 UAS-luciferase, luminescence, 20 h; Potency, µM (top dose mostly 53.6 µM), for the others: at the top dose activity, negative = inhibition, most hits filed as inhibitors; 310,000 compounds, 3.5% hits; AID 2546, 2010;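 also: Gal4-VP16 expression switched on by copper sulfate through the metallothionein promoter; potency is read from the fitted curve at half-maximal effect; nearly all actives have a fitted effect of over 50% in size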
RORgamma inh: qHTS for inhibitors of ROR gamma transcriptional activity. Drosophila S2 Gal4-RORgamma UAS-luciferase reporter, 20 h. AID 2551, 2010. 310,000 compounds, 5.4% hits. Nuclear receptor ROR-gamma (Mus musculus), P51450. Potency, µM (titrated, usually from 53.6 µM), for inactives: at the top dose activity change, negative = inhibition, most hits filed as inhibitors; also: potency is read from the fitted curve at half-maximal effect; nearly all actives have a fitted effect of over 60% in size
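Drosophila Schneider cells stably carrying a metallothionein-driven Gal4 DBD–ROR gamma fusion and a UAS-Photinus luciferase reporter were exposed to compound for 1 hr, then induced with copper sulfate (700 uM final) for 20 hr at ambient temperature before luminescence reading.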
CtBP-E1A blk: qHTS Assay for Inhibitors of the CtBP/E1A Interaction | CtBP / adenovirus E1A interaction (AlphaScreen) | AlphaScreen GST-E1A/His-CtBP binding, 1536-well; hits give low values | activity change, % (test concentration not listed) | 340,000 compounds, 0.49% hits | AID 651724, 2012; in the data active = activity change below about -65%; inconclusive = mostly about -30% to -63%
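GST-E1A and His-tagged CtBP (125 nM each as 5X stock) were preincubated with pin-transferred compound for 2 h at 37 °C in the dark, then glutathione donor and nickel acceptor beads were added for 1 h before AlphaScreen reading.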
PKM2 activator: qHTS Assay for Activators of Human Muscle isoform 2 Pyruvate Kinase; Pyruvate kinase PKM (Homo sapiens), P14618; 260,000 compounds, 0.34% hits; Potency, µM (highest dose often 57.5 µM), without a hit: at the highest dose activation, usual class: activators; purified PKM2, Kinase-Glo ATP luminescence, activation; response scale: 0% is enzyme alone, no compound; also: potency is read from the fitted curve at half-maximal effect; nearly all actives have a fitted effect of over 55% in size
Target sequence (P14618 whole entry, looked up, canonical isoform): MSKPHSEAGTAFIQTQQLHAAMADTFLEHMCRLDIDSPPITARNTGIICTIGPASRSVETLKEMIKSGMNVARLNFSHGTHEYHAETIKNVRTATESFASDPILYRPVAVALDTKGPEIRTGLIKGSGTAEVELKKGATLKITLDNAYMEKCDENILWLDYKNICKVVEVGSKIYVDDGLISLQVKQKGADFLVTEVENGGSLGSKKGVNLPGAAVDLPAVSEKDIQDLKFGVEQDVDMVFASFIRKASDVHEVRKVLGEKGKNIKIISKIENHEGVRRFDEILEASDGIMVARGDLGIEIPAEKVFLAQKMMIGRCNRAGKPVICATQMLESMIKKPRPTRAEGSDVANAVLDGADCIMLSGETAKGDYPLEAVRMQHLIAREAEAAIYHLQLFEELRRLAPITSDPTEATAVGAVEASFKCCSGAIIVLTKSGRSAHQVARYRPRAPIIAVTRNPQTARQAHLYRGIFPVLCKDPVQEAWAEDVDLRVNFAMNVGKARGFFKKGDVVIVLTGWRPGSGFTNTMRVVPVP
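Purified hPK-M2 (>95% pure) converted ADP (0.1 mM final) to ATP with 0.5 mM PEP in 50 mM imidazole pH7.2, KCl, MgCl2, Tween 20, BSA; 1 h at room temperature. ATP detected by Kinase-Glo luminescence.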
Six1-Eya2 inh: qHTS Assay for Inhibitors of the Six1/Eya2 Interaction; AlphaScreen GST-Six1/His-Eya2 binding, biochemical; hits give low values; activity change, % (no concentration beside the values); AID 651725, 2012; 360,000 compounds, 0.56% hits; in the data active = activity change below about -65%; inconclusive = mostly about -30% to -63%
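AlphaScreen luminescence read after one hour at 37 °C in darkness. Pin-transferred compounds met GST-Six1 and His-Eya2 protein (5X stock 250 nM/500 nM) plus glutathione donor and Ni-chelate acceptor beads (5X, 50 ug/mL).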
Numbers without * were called inactive; [ ] = another dose, or the depositor's remark. Sampled rows, rich in hits. Any-hit rate of the full collection: about 5.6%. Unless noted, calls follow the shape of the dose curve; as a rule, active = well fitted curve in the direction sought with a large enough effect; inconclusive = small, poorly fitted or top-dose-only effect, or another doubt; inactive = no such curve, though single readings can be large; an effect the other way counts as inactive or inconclusive. % is scaled to controls: 0 for no effect and ±100 for the full control effect.

Screening CC(Sc1nnc(Cc2cccs2)n1C)C(=O)Nc1ccc(C(N)=O)cc1 (stereo not drawn) returned CtBP-E1A blk 0 and Six1-Eya2 inh 2.
For CCNCCCNCCCCNCCCNCC the results were VP16 counter 0% and RORgamma inh 33%.
O=C(Cn1cc(C(F)(F)F)cc(Cl)c1=O)NC1CCS(=O)(=O)C1 (stereo not drawn) was read as Six1-Eya2 inh 2.
Screening COc1ccccc1COc1ccc2c(C)c(CCC(=O)O)c(=O)oc2c1C returned VP16 counter inconclusive, RORgamma inh 7.9µM*, CtBP-E1A blk -1 and Six1-Eya2 inh -9.
For CCCCOc1ccc(C(=O)N(C)CC(=O)Nc2ccc(C)cc2)cc1 the results were VP16 counter 4%, RORgamma inh 5%, CtBP-E1A blk 1 and Six1-Eya2 inh -6.
For Cc1ccc(/C(=N/Nc2nc3ccccc3s2)C2=C(O)c3ccccc3C2=O)cc1 the results were VP16 counter inconclusive, RORgamma inh 4.5µM*, CtBP-E1A blk 5, PKM2 activator 1% and Six1-Eya2 inh -2.
CC12C=CC(=O)C=C1[C@@H](F)CC1C2C(O)CC2(C)C1CC[C@]2(O)C(=O)CO (stereo partly drawn) was read as VP16 counter 4% and RORgamma inh 4%.
For CCN(CC)C(=O)c1cc([N+](=O)[O-])cc2c1-c1ccc([N+](=O)[O-])cc1C2=C(C#N)C#N the results were VP16 counter 20µM*, RORgamma inh inconclusive, CtBP-E1A blk -23, PKM2 activator 1% and Six1-Eya2 inh -17.
For OC(CNc1ncnc2sccc12)c1ccccc1 (stereo not drawn) the results were VP16 counter 6.3µM*, RORgamma inh inconclusive, CtBP-E1A blk 10, PKM2 activator -5% and Six1-Eya2 inh -3.
`COc1ccccc1/C=C/C=N/n1c(COc2ccccc2)n[nH]c1=S` gave VP16 counter -23%, RORgamma inh 3.5µM*, CtBP-E1A blk -3, PKM2 activator -5% and Six1-Eya2 inh -20.
`O=C(NCC1CCCO1)C(=O)N/N=C/c1cc(Cl)ccc1O` (stereo not drawn) gave VP16 counter inconclusive, RORgamma inh 13µM*, CtBP-E1A blk -94*, PKM2 activator -7% and Six1-Eya2 inh -80*.
For CC(C)(C)OC(=O)[C@H](Cc1ccccc1)NC(=O)c1[nH]cnc1C(=O)Nc1cccc(Cl)c1 the results were VP16 counter 4µM*, RORgamma inh 4.5µM*, CtBP-E1A blk 0, PKM2 activator 5% and Six1-Eya2 inh 2.
Screening C=CCOc1ccccc1/C=N/NC(=O)c1ccc(Cl)cc1Cl returned VP16 counter 4%, RORgamma inh inconclusive, CtBP-E1A blk 33, PKM2 activator 0% and Six1-Eya2 inh -15.
`Cc1c(C)n2c(SCC(=O)N3CC(C)OC(C)C3)nnc2[nH]c1=O` (stereo not drawn) gave CtBP-E1A blk 9 and Six1-Eya2 inh 10.
`CC1CCN(C(=O)c2[nH]cnc2C(=O)Nc2cccc(Cl)c2)CC1` gave CtBP-E1A blk -6 and Six1-Eya2 inh -19.
Screening CCc1nc(SCc2ccc(OCC(C)C)cc2)n[nH]1 returned VP16 counter 16µM*, RORgamma inh inconclusive, CtBP-E1A blk 9, PKM2 activator 0%[11.5 µM] and Six1-Eya2 inh 6.
Screening CN(C)c1ccc(-c2sc(Nc3ccccc3)n[n+]2-c2ccc(F)cc2)cc1 returned VP16 counter 3%, RORgamma inh 14µM*, CtBP-E1A blk -1, PKM2 activator 0% and Six1-Eya2 inh 4.
For Cc1cc(=O)[nH]c(-n2nc(C)c(Oc3ccccc3O)c2C)n1 the results were VP16 counter 11µM*, RORgamma inh 4.5µM*, CtBP-E1A blk -4, PKM2 activator 2% and Six1-Eya2 inh -4.

Screening results from PubChem.
